Measured values reported in publication PMC4336329 (PLoS ONE, 2015).
Screen size: about 310,000 compounds; about 14,000 (4.5%) showed an effect of 50% or more. Effects have a minus sign here. Shown is part of a subset that was picked to be rich in strong results.

target: human ether-à-go-go-related gene (hERG) potassium channel (human, UniProt Q12809); assay: primary screen, population patch clamp on CHO cells stably expressing hERG; higher = less effect of the substance
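Note: peak tail current of the secondary pulse compared with the same well before compound.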

Sequence of human ether-à-go-go-related gene (hERG) potassium channel (Q12809 whole entry, looked up): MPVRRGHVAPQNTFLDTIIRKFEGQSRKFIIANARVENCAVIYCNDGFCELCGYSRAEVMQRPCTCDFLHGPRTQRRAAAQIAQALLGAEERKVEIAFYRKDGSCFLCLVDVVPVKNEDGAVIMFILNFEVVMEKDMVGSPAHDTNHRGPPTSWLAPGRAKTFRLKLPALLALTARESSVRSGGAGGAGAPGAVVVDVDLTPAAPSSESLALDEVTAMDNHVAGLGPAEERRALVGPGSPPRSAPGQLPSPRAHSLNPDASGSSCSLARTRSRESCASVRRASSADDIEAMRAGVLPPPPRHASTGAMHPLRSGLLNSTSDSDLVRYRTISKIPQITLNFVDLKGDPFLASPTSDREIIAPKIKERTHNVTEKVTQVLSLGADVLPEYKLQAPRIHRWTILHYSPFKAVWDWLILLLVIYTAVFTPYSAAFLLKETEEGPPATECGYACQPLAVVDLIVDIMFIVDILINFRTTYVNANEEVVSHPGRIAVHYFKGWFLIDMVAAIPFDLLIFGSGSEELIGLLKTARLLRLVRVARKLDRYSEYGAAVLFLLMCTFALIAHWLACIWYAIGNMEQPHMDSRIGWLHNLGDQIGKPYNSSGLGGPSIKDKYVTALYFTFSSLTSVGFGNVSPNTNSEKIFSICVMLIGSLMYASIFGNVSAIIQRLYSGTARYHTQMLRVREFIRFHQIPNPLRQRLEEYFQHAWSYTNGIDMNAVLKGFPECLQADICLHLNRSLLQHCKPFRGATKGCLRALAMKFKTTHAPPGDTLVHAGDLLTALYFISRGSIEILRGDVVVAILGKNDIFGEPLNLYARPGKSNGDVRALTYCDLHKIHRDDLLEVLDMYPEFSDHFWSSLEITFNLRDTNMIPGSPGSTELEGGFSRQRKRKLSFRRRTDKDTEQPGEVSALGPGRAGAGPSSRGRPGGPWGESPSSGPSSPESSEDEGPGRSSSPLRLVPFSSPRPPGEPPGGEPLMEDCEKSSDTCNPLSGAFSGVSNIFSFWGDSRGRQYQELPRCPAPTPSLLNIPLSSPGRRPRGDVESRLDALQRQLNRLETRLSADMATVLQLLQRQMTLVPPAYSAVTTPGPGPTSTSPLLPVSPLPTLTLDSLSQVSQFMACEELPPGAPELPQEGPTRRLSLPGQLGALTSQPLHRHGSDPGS

Point of comparison: `O=C(Cn1cnc2c(nnn2Cc2ccccc2)c1=O)c1ccccc1`, “hERG current change (%, negative = inhibition) at 10uM” value -8%. Against it:
- COc1cccc(NC(=O)c2nn(C)c3c2CS(=O)(=O)c2ccccc2-3)c1 — higher, 8.68%
- O=C(NCCCc1ccccc1)c1cccc([N+](=O)[O-])c1 — lower, -23%
- COc1ccc(COC(=O)Nc2cn(C)nc2C(F)(F)F)cc1 — higher, -7.76%
- C=C(C)C(=O)N1CC2(CC(c3cccc(NC(=O)COc4ccc(Cl)cc4)c3)=NO2)C[C@@H]1C(N)=O (some centres unmarked) — lower, -15.3%
- CN1Cc2c(N3CCOCC3)nc(SCCC#N)c(C#N)c2CC1(C)C — higher, -2.45%
- COc1ccc(Cc2nnc(NC(=O)c3ccco3)s2)cc1OC — higher, 5.42%
- c1ccc2[nH]c(CSc3nccs3)nc2c1 — higher, -6.76%
- COCCN(Cc1cc2ccc(C)c(C)c2nc1Cl)C(=O)N1CCOCC1 — lower, -11%
- OCC1(CCOc2ccccc2)CCN(Cc2cn[nH]c2-c2ccccc2)CC1 — lower, -74.4%
- OCC1(CCOc2ccccc2)CCN(Cc2cn[nH]c2-c2ccc(F)cc2)CC1 — lower, -71.6%
- OCC1(CC2CCCCO2)CCN(Cc2nc3ccccc3[nH]2)CC1 (centres unmarked) — higher, 18%
- Cc1ccccc1CC1(CO)CCCN(Cc2cn[nH]c2-c2ccccc2)C1 (centres unmarked) — lower, -23.9%
- OCCC1CN(Cc2nc3ccc(F)cc3[nH]2)CCN1C1CCCC1 (centres unmarked) — lower, -15.9%
- OCC1(CCOc2ccccc2)CCN(Cc2nc3ccc(F)cc3[nH]2)CC1 — lower, -55%
- CC1CCN(CC(=O)Nc2ccc(S(=O)(=O)N3C(C)CCCC3C)cc2)CC1 (centres unmarked) — higher, 3.93%
- O=C(Cc1ccccc1)NCCc1cnc[nH]1 — higher, 17.4%
- COc1ccc(C(=O)NCC(C)NC(=O)c2ccc(OC)c(OC)c2)cc1OC (centres unmarked) — higher, 13.8%
- COC(=O)Cc1ccc(NC(C)=O)cc1 — higher, 8.79%
- COc1cccc(NC(=O)CCC(=O)NCc2ccco2)c1 — higher, 17.2%
- Cc1c(Cl)cccc1NC(=S)/C(=C(\[O-])c1ccc(Cl)s1)[n+]1ccccc1 — higher, 3.76%
- Cc1cc(C=C2C(=O)c3ccccc3C2=O)c(C)n1-c1ccc(C(=O)O)cc1 — higher, 1.68%
- Cc1nn2c(C(F)(F)F)cc(-c3ccc(Cl)cc3)nc2c1C(=O)N1CCOCC1 — lower, -13.6%
- CCN(CC)P(=S)(c1c(C)nc2ccccn12)c1c(C)nc2ccccn12 — lower, -9.33%
- Cc1nc2ccccn2c1P(=Nc1ccccc1)(N(C)C)N(C)C — lower, -52.5%
- CCN(CC)P(=O)(c1ccccc1)c1c(C)nc2ccccn12 (centres unmarked) — higher, -3.24%
- N#Cc1c(SCC(=O)Nc2nc3ccc(Br)cc3s2)sc2c(O)cc(=O)[nH]c12 — higher, 9.27%
- CC(C)CNC(=S)NC(=O)c1ccc(F)cc1 — higher, 5.45%
- CC(=O)c1ccc2c(c1)C1C=CCC1C(c1ccncc1)N2 (centres unmarked) — lower, -21%
- COc1ccc(C(=O)N/N=C(\C)c2ccc3c(c2)C2C=CCC2C(c2ccccc2)N3)cc1 (centres unmarked) — higher, -1.79%
- COC(=O)c1ccc(C2Nc3ccc(/C(C)=N/NC(=O)C(OC)c4ccccc4)cc3C3C=CCC32)cc1 (centres unmarked) — lower, -76.2%
- CCN(CC)C(=O)c1csc(Nc2ccc(C)cc2)n1 — lower, -34.8%
- S=C(NCc1cccnc1)Nc1cccc2ccccc12 — lower, -9.3%
- c1ccc2c(c1)nc(N1CCOCC1)c1ccccc12 — higher, 11.2%
- c1ccc(-c2nc3ccccc3nc2N2CCOCC2)cc1 — lower, -54.7%
- c1ccc2nc(N3CCOCC3)c(N3CCOCC3)nc2c1 — higher, -1.12%
- Br.CCCCN1C2=NCCCN2c2ccccc21 — lower, -54.5%
- Br.CCN1C2=NCCCN2c2cc(C)c(C)cc21 — lower, -23.2%
- Br.CCCCN1C2=NCCCN2c2cc(C)c(C)cc21 — lower, -65.4%
- c1ccc([C@H]2CN3C(=N2)Sc2ccccc23)cc1 — lower, -19.2%
- CCCN1C2=NCCCN2c2ccccc21.Cl — lower, -9.58%
- CCCCCCCN1C2=NCCCN2c2ccccc21.Cl — lower, -58.5%
- CCCCN1C2=NC(c3ccccc3)CN2c2ccccc21.Cl (centres unmarked) — lower, -69%
- CCCN1C2=NCCN2c2cc(C)c(C)cc21.Cl — lower, -30.7%
- CCCCN1C(N)=NC[C@@H]1c1ccccc1 — higher, -2.61%
- COCCN1C(=O)CS/C1=C(/C#N)C(=O)NCc1ccco1 — higher, -7.92%
- COc1ccc(C(=O)O)cc1S(=O)(=O)Nc1cccc(C)c1 — lower, -18.9%
- Cc1ccc(-n2nnc3c(=O)n(CC(=O)NCc4ccccc4)cnc32)cc1 — lower, -15.5%
- C[C@@H]1CC[C@@]23COC(=O)C2=CCC[C@@H]3[C@@]1(C)CC/C(=C/CO)CO — higher, -6.27%
- O=C(c1ccc(Cl)c(Cl)c1)N1CCC(=O)N(C(CO)Cc2ccccc2)CC1 (centres unmarked) — higher, 5.42%
- CCOC(=O)c1cn2nc(Oc3cccc(C(F)(F)F)c3)ccc2n1 — higher, -6.27%
- O=c1cc(-c2ccncc2)oc2c1ccc1ccccc12 — higher, -4.57%
- Cl.c1ccc2c(c1)N1CCCN=C1N2CCN1CCCCC1 — lower, -62.8%
- Cl.c1ccc2c(c1)N1CCN=C1N2CCN1CCCCC1 — lower, -15.3%
- CCCCCCN1C2=NCCCN2c2ccccc21.Cl — lower, -78.3%
- COc1cccc(/C=C/C(=O)Nc2ccc3[nH]c(=O)[nH]c3c2)c1 — higher, 7.9%
- Cc1ccc(S(=O)(=O)N(C)c2ccc(C(=O)N3CCN(Cc4ccc5c(c4)OCO5)CC3)cc2)cc1 — lower, -44.1%
- COc1ccc(N(CC(=O)N2CCN(Cc3ccccc3)CC2)S(=O)(=O)c2ccccc2)cc1 — lower, -26.3%
- Cc1ccc(S(=O)(=O)N(C)CC(=O)N2CCN(Cc3ccccc3)CC2)cc1 — lower, -24.6%
- COc1ccc(S(=O)(=O)N(CC(=O)N2CCN(C)CC2)c2ccc(C)cc2)cc1OC — lower, -11%
- CS(=O)(=O)N(CC(=O)N1CCN(Cc2ccccc2)CC1)c1ccc2c(c1)OCCO2 — higher, -5.94%
- Cc1ccc(S(=O)(=O)N(C)CC(=O)N2CCN(Cc3ccc4c(c3)OCO4)CC2)cc1 — lower, -66.6%
- COc1ccc(N(CC(=O)N2CCN(Cc3ccc4c(c3)OCO4)CC2)S(C)(=O)=O)cc1OC — higher, 9.47%
- CCN1CCN(C(=O)CN(c2ccc(F)cc2)S(=O)(=O)c2ccc(OC)c(OC)c2)CC1 — lower, -66.8%
- CS(=O)(=O)N(CC(=O)N1CCN(Cc2ccc3c(c2)OCO3)CC1)c1ccc2c(c1)OCO2 — lower, -58.9%
- O=C(CN(c1ccccc1)S(=O)(=O)c1ccccc1)N1CCN(Cc2ccc3c(c2)OCO3)CC1 — lower, -33.4%
- COc1ccc(N(CC(=O)N2CCN(Cc3ccc4c(c3)OCO4)CC2)S(=O)(=O)c2ccc(F)cc2)cc1 — lower, -84.6%
- COc1ccc(S(=O)(=O)N(CC(=O)N2CCOCC2)c2ccc(F)cc2)cc1OC — higher, 10.7%
- COc1ccc(C(=O)NCc2nnc(SCC(=O)Nc3cccc(F)c3)o2)cc1 — higher, -1.96%
- COCCn1c(-c2ccc(OC)c(OC)c2)nc2ccccc21 — lower, -21.6%
- O=C1NC(=NCc2ccccc2)S/C1=C\c1ccccc1 — higher, 23.8%
- C=CCOc1ccc(Br)cc1CNCCCN1CCOCC1.Cl — lower, -27.7%
- COc1ccccc1NC(=O)COc1cc(Br)c(CNCCCN2CCOCC2)cc1OC — lower, -54.6%
- O=C(COc1ccc(Br)cc1CNCCCN1CCOCC1)Nc1ccccc1 — lower, -47.8%
- COc1cc(CNCCCN2CCOCC2)c(Br)cc1OC(C)C.Cl — higher, 5.58%
- COc1cc(CNCCCN2CCOCC2)c(Br)cc1OCC(=O)Nc1ccccc1C — lower, -15.3%
- COc1ccccc1NC(=O)COc1ccc(Br)cc1CNCCCN1CCOCC1.Cl — lower, -58.6%
- COc1cc(NC(=O)c2ccc(C)cc2)ccc1NC(=O)c1cc2ccccc2o1 — higher, 15.2%
- Cc1ccc(C)c(NC(=O)CSc2nnc(CCNC(=O)OC(C)(C)C)o2)c1 — lower, -12.3%
- CC1(C)CC(c2csc(N)n2)CCO1 (centres unmarked) — higher, 2.95%
- Cc1ccc(N(CC(=O)N2CCN(c3ccc(F)cc3)CC2)S(=O)(=O)c2c(C)nn(C)c2C)cc1 — lower, -65.8%
- COc1ccc(N(CC(=O)N2CCN(c3ccc(F)cc3)CC2)S(=O)(=O)c2c(C)n[nH]c2C)cc1 — lower, -69.4%
- Cc1ccc(N(CC(=O)N2CCN(c3ccc(F)cc3)CC2)S(=O)(=O)c2c(C)noc2C)cc1 — lower, -39.5%
- COc1ccc(N(CC(=O)N2CCN(c3ccccc3F)CC2)S(=O)(=O)c2c(C)n[nH]c2C)cc1 — lower, -20.6%
- Cc1ccc(N(CC(=O)NCc2ccc(F)cc2)S(=O)(=O)c2c(C)nn(C)c2C)cc1 — lower, -24.5%
- COc1ccc(N(CC(=O)N2CCN(c3ccc(Cl)cc3)CC2)S(=O)(=O)c2c(C)n[nH]c2C)cc1 — lower, -10.1%
